Reference: the supplement of paper PMC10127200
Structures can show the parent of a compound that is named as a salt.

Legend:
Test in all cases: Euclidean distance of Cell Painting phenotypic profile (signed KS, 77 features) to DMSO centroid (dimensionless distance); 5 or 10 uM (library dependent); higher = stronger phenotypic change vs DMSO (phenoactivity)
Details in all cases: 48 h
[1] = tested on: 786-O
How it was run: (§1)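 At 10 or 5 uM, as set by the library, and 0.1% DMSO final, compounds were applied for 48 h to five cancer lines and one healthy fibroblast line. Stained cells were imaged confocally at 20X in 9 fields per well, and Harmony extracted 77 features scored as signed Kolmogorov-Smirnov statistics against vehicle wells on the same plate. Profiles underwent plate-position correction, correlation weighting and replicate averaging at the top dose. Phenoactivity is the Euclidean distance from each such profile to the median vehicle profile.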

[2] = tested on: A549
How it was run: as §1

[3] = tested on: FB
How it was run: as §1

[4] = tested on: HEPG2
How it was run: as §1

[5] = tested on: OVCAR4
How it was run: as §1

[6] = tested on: DU145
How it was run: as §1

Compound	Euclidean distance [1]	Euclidean distance [2]	Euclidean distance [3]	Euclidean distance [4]	Euclidean distance [5]	Euclidean distance [6]
Cc1cccn2c(=O)c(-c3nnn[nH]3)cnc12 [Pemirolast potassium]	1.31	0.747	0.893	0.682	1.05	
C[C@@H]1CN(CC(=O)Nc2ccc3c(c2)Cc2cccc(-c4cc(=O)cc(N5CCOCC5)o4)c2S3)C[C@H](C)O1	1.16	1.25	1.37		2.14	1.41
NC(=O)c1ncn([C@@H]2O[C@H](CO)[C@@H](O)[C@H]2O)c1O [Mizoribine]	1.26	0.927	0.917	0.657	0.855	
Nc1[nH]cnc2ncnc1-2 [Adenine HCl]	1.09	0.466	1.18	0.46	1.59	
Cc1ccccc1C(OCCN(C)C)c1ccccc1 (stereo not given) [Orphenadrine Hydrochloride]	0.905	1.11	0.736	0.938	1.08	
COC(=O)C[C@](O)(CCCC(C)(C)O)C(=O)O[C@@H]1C(OC)=C[C@]23CCCN2CCc2cc4c(cc2[C@H]13)OCO4 [Homoharringtonine]	3.57	3.34	4.13	3.18	3.7	
C[C@]12C=CC(=O)C=C1CC[C@@H]1[C@@H]2C(=O)C[C@@]2(C)[C@H]1CC[C@]2(O)C(=O)CO [Prednisone]	2.09	2.37	2.39	1.49	2.03	
Cc1nnc(C(=O)NC(C)(C)c2nc(C(=O)NCc3ccc(F)cc3)c(O)c(=O)n2C)o1 [Raltegravir potassium]	1.12	0.895	1.33	0.632	1.04	
CCN(CC)CCOc1ccc(C(=C(Cl)c2ccccc2)c2ccccc2)cc1 [Clomifene citrate]	4.89	3.99	3.36	4.07	3.4	
CN[C@@H]1CCc2[nH]c3ccc(C(N)=O)cc3c2C1 [Frovatriptan Succinate]	1.33	0.718	0.896	0.505	1.29	
CS(=O)(=O)c1ccc(Oc2cc(F)cc(C#N)c2)c2c1[C@H](O)C(F)(F)C2	1.1	1.02	1.28	0.605	1.38	
Cc1c(OCC(F)(F)F)ccnc1C[S+]([O-])c1nc2ccccc2[nH]1 (stereo not given) [Lansoprazole]	1.16	2.3	0.815	1.08	0.948	
Cc1ccc(Sc2ccccc2N2CCNCC2)c(C)c1 [Vortioxetine]	2.68	2.71	2.68	5.06	2.43	
CCC(NC(C)C)C(O)c1ccc(O)c(O)c1 (stereo not given) [Isoetharine Mesylate]	0.478	0.789	1.18	0.832	1.01	
CCOC(=O)C1=C(C)NC(C)=C(C(=O)OC)C1c1cccc(Cl)c1Cl (stereo not given) [Felodipine]	1.02	1.19	0.651	0.85	0.942	
CCOC(=O)[C@H](CCc1ccccc1)N[C@H]1CCc2ccccc2N(CC(=O)O)C1=O [Benazepril]	0.912	0.486	0.851	0.54	1.04	
CCOCCn1c(N2CCCN(C)CC2)nc2ccccc21 [Emedastine]	0.676	0.686	0.988	0.905	0.553	
COCCCOc1cc(C[C@@H](C[C@H](N)[C@@H](O)C[C@H](C(=O)NCC(C)(C)C(N)=O)C(C)C)C(C)C)ccc1OC [Aliskiren Hemifumarate]	0.778	0.371	0.622	0.506	0.752	
